IL1B secr inh: inflammasome signaling inhibition, IL-1 beta readout | AID 743279 | activity change, % at 57.5 µM | THP-1 LPS/ATP IL-1B secretion, AlphaLISA, 16 h; hits give low values | hit rate 4.7% among 360,000; in the data active means activity change below about -50%; inconclusive means mostly about -30% to -49%
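Secreted IL-1B measured by AlphaLISA bead assay after 16 h compound exposure of THP-1 cells; compounds (final up to 57.5 uM) added 1 h before LPS (250 ng/mL) and ATP (1.25 mM) stimulation; lower signal means less secretion.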
HT1080 IDH1KD tx: kills HT-1080 cells with IDH1 knockdown | HT-1080 IDH1 knockdown viability, ATP luminescence, 48 h | Potency, µM (titrated, usually from 46.1 µM), inactives show at the highest dose activity, negative = toxicity, most hits filed as cytotoxic | hit rate 2% among 360,000 | AID 686971;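 further: potency means the concentration at half of the fitted maximal effect; 0% = DMSO wells and -100% = cell-free medium wells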
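Assay cells: HT-1080 with IDH1 knockdown, 750 per well, RPMI/5% FBS. Exposure: 48 h at 37 °C following 2 h pre-incubation. Read: CellTiter-Glo luminescence; fitted concentration-response, curve class assigned.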
12-LOX inh: blocks human arachidonate 12S-lipoxygenase | P18054 | purified 12hLO, xylenol orange hydroperoxide absorbance | Potency, µM (highest dose often 108 µM), for inactives: top-dose activity change, negative = inhibition, hits mostly inhibitors | hit rate 1.1% among 580,000 | AID 1671190; further: potency means the concentration at half of the fitted maximal effect
Target sequence (P18054 whole entry, looked up): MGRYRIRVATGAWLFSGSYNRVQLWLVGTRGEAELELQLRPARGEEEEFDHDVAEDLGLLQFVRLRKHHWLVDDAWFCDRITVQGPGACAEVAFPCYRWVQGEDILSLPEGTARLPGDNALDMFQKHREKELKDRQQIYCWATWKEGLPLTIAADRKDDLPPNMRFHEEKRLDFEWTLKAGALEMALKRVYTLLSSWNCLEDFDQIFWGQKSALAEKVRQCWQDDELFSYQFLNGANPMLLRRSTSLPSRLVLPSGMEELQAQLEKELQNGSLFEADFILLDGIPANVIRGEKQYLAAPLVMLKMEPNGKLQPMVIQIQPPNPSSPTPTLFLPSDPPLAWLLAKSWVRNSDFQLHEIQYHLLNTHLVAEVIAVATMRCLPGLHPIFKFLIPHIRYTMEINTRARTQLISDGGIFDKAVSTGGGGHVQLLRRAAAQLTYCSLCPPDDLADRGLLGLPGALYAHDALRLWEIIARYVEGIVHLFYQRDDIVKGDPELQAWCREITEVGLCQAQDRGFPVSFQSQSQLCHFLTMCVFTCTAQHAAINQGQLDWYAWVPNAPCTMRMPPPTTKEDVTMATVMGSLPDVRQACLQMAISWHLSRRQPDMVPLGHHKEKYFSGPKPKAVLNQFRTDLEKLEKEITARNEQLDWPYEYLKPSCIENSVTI
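Hydroperoxide product was detected by ferrous iron/xylenol orange as the 573 to 405 nm absorbance ratio. Arachidonic acid at 40 uM (final) was turned over for 30 min at room temperature by 150 nM human 12hLO, pH 7.0 Hepes buffer, after 15 min compound preincubation.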
TDP1 cell noCPT: qHTS for Inhibitors of human tyrosyl-DNA phosphodiesterase 1 (TDP1): qHTS in cells in absence of CPT | DT40 Tdp1-/- hTDP1 cells, no CPT, ATP luminescence, 48 h | Potency, µM (series often up to 46.2 µM), for inactives: top-dose activity change, negative = growth inhibition, most hits filed as inhibitors | hit rate 15% among 420,000 | AID 686978, 2013; further: potency means the concentration at half of the fitted maximal effect; nearly all actives have a fitted effect of over 55% in size
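No-CPT arm: Tdp1-/-;hTDP1 DT40 cells (400/well) plus compounds, incubated ≥48 hr at 37 °C. Readout CellTiter-Glo luminescence.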
DT40 TDP1 CPT: DT40-hTDP1 cell growth loss with CPT; chicken DT40 Tdp1-/-;hTDP1 cells + 20 nM CPT, ATP luminescence, 48 h; Potency, µM (titrated, usually from 46.2 µM), for inactives: at the highest dose activity change, negative = growth inhibition, actives largely listed as inhibitors; hit rate 12% among 420,000; AID 686979; further: potency means the concentration at half of the fitted maximal effect; nearly all actives have a fitted effect of over 55% in size
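Chicken DT40 Tdp1-/- cells stably complemented with human TDP1 were seeded at 400 cells/well in medium containing 20 nM camptothecin, exposed to pin-transferred compounds, and grown at 37 °C for at least 48 hr. Viability was read as ATP luminescence.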
HT1080NT lethal: kills 2HG-producing HT-1080-NT fibrosarcoma cells; HT-1080-NT fibrosarcoma viability, CellTiter-Glo ATP luminescence, 48 h; Potency, µM (doses to about 46.1 µM), inactives show at the highest dose activity, negative = less viability, hits mostly cytotoxic; hit rate 1.6% among 360,000; AID 686970;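 further: NT is the 2HG producing partner of a matched IDH1 knockdown line; potency means the concentration at half of the fitted maximal effect; 0% = DMSO-treated cells and -100% = media-only wells without cells; nearly all actives have a fitted effect of over 55% in size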
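Fibrosarcoma NT cells, 750 per well in 5% FBS RPMI, were exposed to compound for 48 hours. Viability: CellTiter-Glo luminescence.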
Active calls of the source: *; u = inconclusive; x = no result shown; [ ] = dose if it differs, or a comment. Shown is part of a subset that was picked to be rich in hits. Unless noted, the call rests on the fitted dose curve; in most records, active means well fitted curve in the direction sought with a large enough effect; inconclusive means small, poorly fitted or top-dose-only effect, or another doubt; inactive means no such curve, though single readings can be large; an effect the other way counts as inactive or inconclusive. Unless noted, on the % scale 0 is the no-effect control and ±100 the full control effect.

SMILES	IL1B secr inh	HT1080 IDH1KD tx	12-LOX inh	TDP1 cell noCPT	DT40 TDP1 CPT	HT1080NT lethal
Nc1ccc2ccc3cccc[n+]3c2c1	39	-19%	u	-11%	u	-18%
c1ccc(CCN2CCC(N3CCN(c4ccccc4)CC3)CC2)cc1	0	4%	-19%	-14%	2%	-3%
C[C@H](CO)N1C[C@H](C)[C@@H](CN(C)C(=O)c2ccc3c(c2)OCO3)Oc2cc(/C=C/c3ccccc3)ccc2S1(=O)=O	u	-28%	-8%	8.2µM*	21µM*	-21%
C=CCn1c(O)c(C(C)=Nc2cccc(C(=O)O)c2)c(=O)[nH]c1=O	8	17%	0%	-1%	0%	7%
CCCCc1c(C)nc(N2CCN(C)CC2)[nH]c1=O	x	x	28%	x	x	x
C#C[C@]1(O)CC[C@H]2[C@@H]3CCC4=CC(=O)CCC4=C3C=C[C@@]21CC	x	x	u	9.4µM*	13µM*	x
COc1cc(CC(C)N)cc(OC)c1OC (configuration not stated)	x	x	x	-6%[92.5 µM]	4%[92.5 µM]	x
CCC(C)NC(=O)c1c(N)n(Cc2ccc3c(c2)OCO3)c2nc3ccccc3nc12 (configuration not stated)	u	u	12%	26µM*	u	u
Cc1[nH]c2c(C(C)C)cccc2c1CCN	x	x	-59%	x	x	x
O=C1NC(=O)C(=Cc2ccccc2[N+](=O)[O-])C(=O)N1	13	8%	u	16µM*	15µM*	14%
COc1cc2c(cc1OCC1CCCC1)N(C(=O)C1CCC(C)CC1)CC21CCN(CC(=O)O)CC1 (configuration not stated)	x	x	5%	x	x	x
COC(=O)C1=C(c2ccc(F)cc2F)C[C@@H]2CC[C@H]1N2C(=O)N1CCCCC1	17	6%	-4%	18µM*	13µM*	22%
CN(C)c1ncc(CN2CCC3(CCNCC3)C2)cn1	x	x	7%	x	x	x
CNC1CCc2ccccc21 (configuration not stated)	x	x	-3%	x	x	x
COc1cc2c(cc1CCc1ccccc1)N([S+](=O)([O-])c1cn(C)cn1)CC21CCN(C(C)=O)CC1	x	x	0%	x	x	x
C=CCn1c(O)c(C(CC)=NCCc2ccccc2)c(=O)[nH]c1=O	1	-5%	-16%	u	u	0%
COc1ccccc1-c1nn2c(=O)cc(CN3CCN(C(=O)COc4ccccc4Cl)CC3)nc2s1	x	x	-15%	21µM*	u	x
Cc1cc(/C=C2\C(=O)NC(=O)N(c3ccccc3F)C2=O)c(C)n1-c1cc(C(=O)O)cc(C(=O)O)c1	-18	0%	u	-1%	3%	3%
O=S(=O)(NC[C@H]1C[C@@H]2CCN1C[C@@H]2CN1CCc2ccccc21)c1ccccc1	x	x	20%[176 µM]	x	x	x
CCOC(=O)C1(CCc2ccccc2)CCN(Cc2ccc3c(c2)OCCO3)CC1	8	16µM*	-6%	26µM*	u	23µM*
O=C1CN=C(c2ccc(Br)cc2)c2c(sc3c2CCCC3)N1CCN1CCCCC1	u	-3%	-7%	5.8µM*	10µM*	u
CC(C)(C)c1cc(C=C(C#N)C#N)cc(C(C)(C)C)c1O	-77*	2.1µM*	u	0.65µM*	0.65µM*	1.2µM*
CC1OC(OC2CC[C@]3(C=O)[C@H]4[C@H](O)CC5(C)C(C6=CC(=O)OC6)CCC5(O)[C@@H]4CCC3(O)C2)C(O)C(O)C1O (some centres not stated)	x	x	-18%	x	x	x
O=C(N/N=C/c1c(O)n(C2CCCCC2)c(=S)[nH]c1=O)c1ccccc1	22	-28%	u	u	u	u
O=C1NC(=O)C(=Cc2ccc(-c3ccccc3[N+](=O)[O-])o2)C(=O)N1	x	-28%	u	13µM*	7.3µM*	u
SMILES	IL1B secr inh	HT1080 IDH1KD tx	12-LOX inh	TDP1 cell noCPT	DT40 TDP1 CPT	HT1080NT lethal
CCCCN(Cc1ccccc1)C1CCN(CCc2ccccc2)CC1	-65*	u	u	u	u	u
Cc1ccccc1C(=O)Nc1ccc(C(=O)OCc2cc(=O)n3nc(C4CC4)sc3n2)cc1	x	x	-34%	u	21µM*	x
CCC[C@H](N[C@@H](CCC)[C@H](O)c1ccccc1)[C@H](O)c1ccccc1	-58*	-19%	8%	23µM*	26µM*	-18%
CC(C)NC(=O)NC[C@H]1C[C@@H]2CCN1C[C@@H]2c1cc(C2CCCCC2)nn1C	x	x	28%[176 µM]	x	x	x
C[C@]12CC[C@@H]3c4ccc(OC(=O)N(CCCl)CCCl)cc4CC[C@H]3[C@@H]1CC[C@@H]2OP(=O)(O)O	x	x	22µM*	-3%	3%	x
CCOC(=O)Cc1ccccc1	x	x	-2%[176 µM]	x	x	x
C[C@]12CCC3C(CC[C@H]4CC(=O)CC[C@]34C)C1CCC2=O (some centres not stated)	16	10%	-3%	u	u	8%
Cc1ccc([C@H]2N[C@]3(CCCN(Cc4ccc(C(F)(F)F)cc4)C3=O)[C@H]3C(=O)N(Cc4ccccc4)C(=O)[C@@H]23)cc1	-70*	-28%	u	u	23µM*	-22%
CN(C)C(=O)N1CCC2(CC1)NCc1ccccc1-n1ccnc12	x	x	38%	x	x	x
CCc1ccc2c(CN3CC=C(c4ccccc4)CC3)cc(=O)oc2c1	10	0%	u	16µM*	u	4%
COC(=O)C1=C(c2ccc(F)cc2F)C[C@@H]2CC[C@H]1N2C(=O)NCCOc1ccccc1	-11	1%	9%	u	23µM*	-7%
O=C(c1ccc(F)cc1)N1C[C@@H]2C[C@H](C1)c1ccc(C3CCCCC3)c(=O)n1C2	x	x	11%[176 µM]	x	x	x
CC12Cc3cnoc3C=C1CCC1C2CCC2(C)C1CCC2(C)O (configuration not stated)	-50*	2%	u	u	u	3%
NC1CCCCC1N=Cc1c(O)n(CCc2ccc(F)cc2)c(=O)[nH]c1=O (configuration not stated)	-6	20%	0%	18µM*	u	12%
COc1ccc(Cn2c(=O)oc3ccc(C)cc32)cc1OC	10	-1%	0%	18µM*	15µM*	-11%
Cc1ccccc1CN1CCc2nc(N3CCN(c4ccccn4)CC3)ncc2C1	x	x	-26%	u	u	x
CCC(CO)(C(=O)OC1C[N+]2(C)CCC1CC2)c1ccccc1 (configuration not stated)	2	7%	45µM*	-4%	-4%	-7%
COC(=O)c1ccc(NC(=O)c2cccn(Cc3ccccc3C)c2=O)cc1	x	x	-18%	11%	-12%	x
CCc1ccc(CN2CCN(Cc3ccc(SC)cc3)CC2)cc1	-91*	u	u	21µM*	u	u
O=[N+]([O-])c1ccc(N2CCCC(C(F)(F)F)C2)c2ccncc12 (configuration not stated)	18	u	u	9.2µM*	13µM*	u

Screening data (PubChem BioAssay)
